# The supplement of paper PMC6555819
# Tested on: VDR:RXRa (NR concentration 270 nM, RXRa partner concentration 90 nM)
# Assay: PBM binding z-score (relative to random genomic background probes); higher = stronger binding; sequences stand for … in GC…GCGATTGACAGCGTAGAATGAAGG
# Experimental: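 Protein-binding microarray (Agilent 4x180K custom design, double-stranded 60-nt probes: 5' GC cap, 34-nt variable region, 24-nt constant primer region; full probe sequence given). Purified or IVT nuclear receptor:RXRα heterodimers (3:1 NR:RXRα, mostly 270:90 nM) or homodimers were incubated for 1 h in PBS with 2% milk and no ligand, then detected with Alexa488 antibodies. Fluorescence from o1-orientation probes (~5 replicates averaged) was converted to z-scores against 500 random hg19 background probes. Variable regions are seed direct-repeat (DR0–DR5) sites, all their single-nucleotide variants and half-site ablations.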
row,Sequence,PBM binding z-score
1,CGTCCAAGGTCAGAAGGTCAGTGAAAGCGACGTG,4.14
2,TCTGGTTGGTCACGGAGGTCACACACGACGGGTA,5.92
3,GCTATTAGTTGAAAGCGCAACCGAATGATTCTCG,-0.272
4,CATACAAGGTCAGCTAGGCCAGAGTAGGGACGGC,3.81
5,TATACAGGGCCAAAGGCCAGAGTACGAATGTCGA,0.13
6,ATCGAAAGGCCGAAGGTGAGTATACCCACCCGAA,-0.338
7,GCATATAGGTAATACATGGTGAAAGTCCGATTGT,-0.0137
8,GCTTGTAGATCAAGGTTAAGAATGACTAAGCTAA,0.0818
9,ACTTACGGGTCGACGAGGTTATAGCACGCGTATA,6.05
10,AATATAGGGTCACTAGGCCAGAGTAGGTACGAAT,4.06
11,CGAACTAGGTCATCCGGGACAGTGAATACATTGA,4.04
12,CGTCCAGGGTCAATGCTAGGTCAGTGAAAGCATT,4.9
13,TCTGCTAGGGCAGTTGGTCAGCTAACGAGCTGCC,-0.663
14,CCGACAGGGGCAGAAAGGTTACCATACCATCCGG,1.75
15,ACTCGCAGGCCAAGTTTGGGTCACTCAAACAAAG,0.787
16,ATCTCTAGGTACAAGTTCAGTGAATCCCGAGGAT,1.96
17,CGAACTAGGTCAGAATAGGACAGTGAAGGATGAT,0.491
18,TCTATTAGTTGATTCGGGCAACCGAAACAGCGGA,0.506
19,AGATCGAGGGCACGCTGAGTTGATAGCAGAGTAG,1.85
20,AGAACGCGGGCACGCTGAGTTGATAGCAGAGTAG,-0.403

row,Sequence,PBM binding z-score
1,ATCTCCAGGTAAAGTTCAGTGAAAGATCGATAGA,1.83
2,CTCGAAAGGTCGTGCTCAGGTGAGGATACCAAAC,3.3
3,CGTCAAAGTTCAACTAAGGTAACATAAAGCACGC,4.72
4,ATATGTAGGTTAAGGGCCATTCAGGTTGGTTCGC,1.01
5,TAGCCTAGGTCATTGGCCAGTATACCACGCGAAC,2.18
6,TCTGCTAGGTCAGTTGGTCGGCTAACGAGCTGCC,0.0498
7,GCTTGTAAATCAAGGTTAAGAAAGACTAAGCTAA,0.379
8,CCTTACGGGTCACAGACAGGTTATAGCATTTGGA,4.06
9,AGTCAAAGTTCATCTAGGTAAAGTAAGATATGCT,4.84
10,TATGCTAGGTCAGTTGGTCAGCTAACGAGCTGCC,0.137
11,CGTAAAAGTTCAAGGTAACGTAACAGAAAGCAGC,3.38
12,GCTAGCTGGTCAGTAAAAGGTCACACACCGGTCG,3.52
13,ACTATTAGTTGACTTAGGGCAAACGATACGACGC,0.55
14,ATCTCTAGGTAACCAAGTACAGTGAATGCCGAAC,1.19
15,CTCGAAAGCTCGTGCTCAGGTGAGTATACCAAAC,-0.8
16,TGTCAAAGATCAAAGGTAACGTAAGTATCCACAC,0.973
17,AGAATGAGGATACCAAAGATCAGGGAAACGCTTG,-0.361
18,TGATTGAGGTTAAAGATCAGGGAACGTGGCGTCG,1.94
19,CTCGAAAGGTCGTGCTCGGGTGAGTATACCAAAC,3.43
20,TCATATAGGTAAAGAGGTGAAAGTCCGTAAGTTA,1.45
